Results published in PubChem BioAssay (NCI).
Compounds without any hit were thinned out: in the full panel of roughly 83,000, 20% have a hit.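 Compound tested at a single concentration for 48 hours in 96-well plates; a percent growth value below 10 was scored as active.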 Values without a mark were called inactive. Active and inactive are the calls of the source.

How the values were obtained:
Assay in all cases: NCI-60 one-dose screen, 48 h (100 = growth as untreated, 0 = no growth, -100 = all killed)
Conditions in all cases: 10 µM unless noted
SK-MEL-2 melanoma = test system: SK-MEL-2 melanoma
EKVX NSCLC = test system: EKVX NSCLC
SN12C renal = test system: SN12C renal
UO-31 renal = test system: UO-31 renal
TK-10 renal = test system: TK-10 renal
ACHN renal = test system: ACHN renal
CAKI-1 renal = test system: CAKI-1 renal
A498 renal = test system: A498 renal
CCRF-CEM leukemia = test system: CCRF-CEM leukemia
MOLT-4 leukemia = test system: MOLT-4 leukemia

Compound | growth (SK-MEL-2 melanoma) | growth (EKVX NSCLC) | growth (SN12C renal) | growth (UO-31 renal) | growth (TK-10 renal) | growth (ACHN renal) | growth (CAKI-1 renal) | growth (A498 renal) | growth (CCRF-CEM leukemia) | growth (MOLT-4 leukemia)
Cc1sc2nc(NCCc3c[nH]c4ccc(Cl)cc34)[nH]c(=O)c2c1C | 78.5% | 41.7% | 51.7% | 18.6% | 63.9% | 42.9% | 12% | 69.4% | 33.9% | 38.7%
Cn1ccc(=O)c(C(=O)Nc2nsc3ccc([N+](=O)[O-])cc23)c1 | 55.7% | 81.7% | 75.3% | 28.1% | 50% | 32.6% | 6.88% (active) | 31.9% | 82.7% | 83.4%
COC12C=C/C(=C(/C(=O)OCc3ccncc3)C(=O)CCCCCCCCC3(OC)C=C/C(=C(/C(=O)OCc4ccncc4)C(=O)CCCCCCCC1)O3)O2 | -1.63% (active) | -22.1% (active) | -30.6% (active) | -70.9% (active) | -45% (active) | -64% (active) | -48.6% (active) | -87.6% (active) | -14.8% (active) | -1.82% (active)
C/C(=N\O)c1ccc(Cl)cc1 | 120% | 103% | 99% | 91.4% | 107% | 105% | 96.9% | 111% | 118% | 86.3%
COc1cc2nc3cc([N+](=O)[O-])ccc3c(NCCNCC(C)O)c2cc1OC (stereo not given) | -29.6% (active) | 9.5% (active) | -16.2% (active) | 28.6% | 14.3% | 2.74% (active) | 18.6% | -34% (active) | -6.35% (active) | -0.334% (active)
CCOCCNC1=C(Cl)C(=O)c2ccccc2C1=O | 92.3% | 106% | 100% | 105% | 125% | 110% | 115% | 94.4% | 102% | 89.2%
C[PH+](c1nc2ccccc2nc1[PH+](C)C(C)(C)C)C(C)(C)C.C[PH+](c1nc2ccccc2nc1[PH+](C)C(C)(C)C)C(C)(C)C.[Au+].[Cl-] (stereo not given) | -76.6% (active) | -82.5% (active) | -59.1% (active) | -90.9% (active) | -91.6% (active) | -97.1% (active) | -93.4% (active) | -99.1% (active) | 12.2% | 8.3% (active)
CCCCCCCCCCCCCCCCCCOc1ccccc1CC(=O)OCC[N+](C)(C)C | 64.8% | 46.9% | 10% | 61.3% | 18% | 55.8% | 9.52% (active) | 45.1% | 5.24% (active) | -7.37% (active)
NC(=O)CSc1oc(-c2ccccc2)nc1S(=O)(=O)c1ccc(Br)cc1 | 99.2% | 95.4% | 65.7% | 59.7% | 82.1% | 64.4% | 87.9% | 61.4% | 110% | 89.2%
COc1cc2c(c(OC)c1OC)CCC(c1cccc(C(=O)Nc3ccc(C#N)cc3)c1)O2 (stereo not given) | 50.7% | 60.1% | 46.6% | 25% | 57.6% | 39.8% | 43.4% | 50.8% | 10.5% | -14.4% (active)
C=C(C)[C@@H]1CC[C@]2(C(=O)O)CC[C@]3(C)[C@H](CC[C@@H]4[C@@]5(C)CCC(NC(=O)c6cccc(OC(C)=O)c6OC(C)=O)C(C)(C)[C@@H]5CC[C@]43C)[C@@H]12 (stereo not given in full) | 14.9% | 2.51% (active) | 12.5% | -39% (active) | 19.7% | 3.98% (active) | 3.74% (active) | -21.9% (active) | 10.4% | 8.43% (active)
COC(=O)/C=C1/SC(=Nc2cccc(OC)c2)N(CCc2c[nH]c3ccc(O)cc23)C1=O | 57.6% | 66.9% | 62.3% | 55.7% | 117% | 71.8% | 82.2% | 64.9% | 4.98% (active) | -1.26% (active)
COCCNC(=O)Nc1ccc2nc(-c3cccs3)c(-c3cccs3)nc2c1 | 101% | 87.9% | 94.7% | 74.4% | 104% | 89.3% | 89.8% | 33.7% | 96.8% | 85.9%
